Legend:
Assay in all cases: universal protein binding microarray (PBM); transcription factors of Arabidopsis thaliana; high values mean tight binding
[1] = target: T1, GST-ANAC092(1-176) (Arabidopsis thaliana, UniProt Q9FKA0 1-176); conditions: protein: recombinant; tags: GST; chain copies: 2; dsDNA, one strand shown
T1 sequence: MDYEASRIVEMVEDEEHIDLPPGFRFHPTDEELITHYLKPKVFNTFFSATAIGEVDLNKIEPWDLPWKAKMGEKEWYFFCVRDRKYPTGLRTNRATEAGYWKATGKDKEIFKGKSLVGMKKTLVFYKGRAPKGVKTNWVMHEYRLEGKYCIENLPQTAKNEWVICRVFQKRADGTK
Summary of the method: (§1)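 Each value is a normalised enrichment score (E-score) describing binding. The GST-tagged proteins, NAC-domain, full-length or DNA-binding-domain, were induced in cells (zinc-finger proteins with zinc acetate added) and purified on glutathione–Sepharose 4B. They were applied at 200 to 500 nM final, in duplicate, to double-stranded custom all-10-mer Agilent 4 × 180K arrays, and gapped and ungapped 8-mers were scored.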

[2] = target: GST-NTL6(1-168) (Arabidopsis thaliana, UniProt Q9SCK6 1-168); conditions: protein: recombinant; tags: GST; chain copies: 2; dsDNA, one strand shown
Summary of the method: as §1

[3] = target: T2, GST-ANAC019 NAC domain (Arabidopsis thaliana, UniProt Q9C932 14-162); conditions: protein: recombinant; tags: GST; chain copies: 2; dsDNA, one strand shown
T2 sequence: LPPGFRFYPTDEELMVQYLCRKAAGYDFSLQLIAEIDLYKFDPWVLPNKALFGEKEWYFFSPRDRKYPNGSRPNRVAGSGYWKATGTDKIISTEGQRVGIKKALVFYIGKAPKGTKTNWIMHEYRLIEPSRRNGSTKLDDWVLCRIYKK
Summary of the method: as §1

[4] = target: T3, GST-ANAC055(1-171) (Arabidopsis thaliana, UniProt Q9LDY8 1-171); conditions: protein: recombinant; tags: GST; chain copies: 2; dsDNA, one strand shown
T3 sequence: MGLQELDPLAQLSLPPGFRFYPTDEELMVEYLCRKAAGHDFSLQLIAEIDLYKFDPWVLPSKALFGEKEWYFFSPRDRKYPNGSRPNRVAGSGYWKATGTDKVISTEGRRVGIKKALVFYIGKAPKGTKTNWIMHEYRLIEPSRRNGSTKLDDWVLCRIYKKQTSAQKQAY
Summary of the method: as §1

[5] = target: T4, GST-ATAF1 NAC domain (Arabidopsis thaliana, UniProt Q39013 7-158); conditions: protein: recombinant; tags: GST; chain copies: 2; dsDNA, one strand shown
T4 sequence: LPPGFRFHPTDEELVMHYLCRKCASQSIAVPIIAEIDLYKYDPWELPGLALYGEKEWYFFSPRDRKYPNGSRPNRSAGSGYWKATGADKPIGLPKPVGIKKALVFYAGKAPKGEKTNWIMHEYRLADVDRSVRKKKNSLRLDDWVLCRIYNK
Summary of the method: as §1

[6] = target: T5, GST-ANAC092(1-285) full length (Arabidopsis thaliana, UniProt Q9FKA0 1-285); conditions: protein: recombinant; tags: GST; chain copies: 2; dsDNA, one strand shown
T5 sequence: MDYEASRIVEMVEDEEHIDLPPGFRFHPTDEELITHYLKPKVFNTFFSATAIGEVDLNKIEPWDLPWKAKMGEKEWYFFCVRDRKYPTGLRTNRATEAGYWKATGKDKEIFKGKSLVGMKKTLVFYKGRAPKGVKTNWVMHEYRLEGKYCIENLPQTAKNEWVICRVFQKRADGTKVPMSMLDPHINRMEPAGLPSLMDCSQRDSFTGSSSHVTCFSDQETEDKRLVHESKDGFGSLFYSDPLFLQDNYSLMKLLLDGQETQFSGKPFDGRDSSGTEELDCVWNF
Summary of the method: as §1

[7] = target: T6, GST-NAP(1-166) (Arabidopsis thaliana, UniProt O49255 1-166); conditions: protein: recombinant; tags: GST; chain copies: 2; dsDNA, one strand shown
T6 sequence: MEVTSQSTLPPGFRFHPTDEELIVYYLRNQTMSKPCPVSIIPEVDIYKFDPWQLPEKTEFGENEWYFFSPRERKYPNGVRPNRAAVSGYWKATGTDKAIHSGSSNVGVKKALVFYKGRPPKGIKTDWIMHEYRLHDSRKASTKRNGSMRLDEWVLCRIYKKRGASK
Summary of the method: as §1

[8] = target: T7, GST-NST2(1-184) (Arabidopsis thaliana, UniProt Q9M274 1-184); conditions: protein: recombinant; tags: GST; chain copies: 2; dsDNA, one strand shown
T7 sequence: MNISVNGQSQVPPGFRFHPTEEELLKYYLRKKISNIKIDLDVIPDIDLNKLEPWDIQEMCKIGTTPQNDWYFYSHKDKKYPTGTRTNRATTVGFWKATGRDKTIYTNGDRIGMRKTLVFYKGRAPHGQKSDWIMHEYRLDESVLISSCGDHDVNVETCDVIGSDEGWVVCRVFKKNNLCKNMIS
Summary of the method: as §1

[9] = target: T8, GST-NTL8 NAC domain (Arabidopsis thaliana, UniProt Q9XIN7 14-156); conditions: protein: recombinant; tags: GST; chain copies: 2; dsDNA, one strand shown
T8 sequence: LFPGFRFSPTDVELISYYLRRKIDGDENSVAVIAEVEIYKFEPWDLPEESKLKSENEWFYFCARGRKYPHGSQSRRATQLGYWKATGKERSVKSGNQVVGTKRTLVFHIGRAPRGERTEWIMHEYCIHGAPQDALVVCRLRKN
Summary of the method: as §1

[10] = target: T9, GST-SND1(1-203) (Arabidopsis thaliana, UniProt Q9LPI7 1-203); conditions: protein: recombinant; tags: GST; chain copies: 2; dsDNA, one strand shown
T9 sequence: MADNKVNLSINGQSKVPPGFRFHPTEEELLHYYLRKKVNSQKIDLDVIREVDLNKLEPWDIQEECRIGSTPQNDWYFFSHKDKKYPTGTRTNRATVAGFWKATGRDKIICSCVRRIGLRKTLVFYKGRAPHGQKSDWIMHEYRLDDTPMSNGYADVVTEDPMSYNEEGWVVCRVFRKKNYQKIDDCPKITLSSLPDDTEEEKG
Summary of the method: as §1

[11] = target: T10, GST-VND3 NAC domain (Arabidopsis thaliana, UniProt Q9FH59 12-162); conditions: protein: recombinant; tags: GST; chain copies: 2; dsDNA, one strand shown
T10 sequence: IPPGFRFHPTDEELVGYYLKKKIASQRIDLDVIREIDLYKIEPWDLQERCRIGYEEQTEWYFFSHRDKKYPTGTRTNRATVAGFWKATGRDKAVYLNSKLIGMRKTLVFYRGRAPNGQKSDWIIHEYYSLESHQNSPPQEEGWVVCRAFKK
Summary of the method: as §1

[12] = target: T11, GST-VND7 NAC domain (Arabidopsis thaliana, UniProt Q9C8W9 9-158); conditions: protein: recombinant; tags: GST; chain copies: 2; dsDNA, one strand shown
T11 sequence: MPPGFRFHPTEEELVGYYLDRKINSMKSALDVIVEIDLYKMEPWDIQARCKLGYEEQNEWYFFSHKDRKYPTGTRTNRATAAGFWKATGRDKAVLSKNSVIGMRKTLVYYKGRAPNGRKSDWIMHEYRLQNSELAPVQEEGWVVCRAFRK
Summary of the method: as §1

[13] = target: GST-WRKY1(266-371) (Arabidopsis thaliana, UniProt Q9SI37 266-371); conditions: protein: recombinant; tags: GST; dsDNA, one strand shown
Summary of the method: as §1

Sequence of GST-NTL6(1-168) (Q9SCK6 1-168): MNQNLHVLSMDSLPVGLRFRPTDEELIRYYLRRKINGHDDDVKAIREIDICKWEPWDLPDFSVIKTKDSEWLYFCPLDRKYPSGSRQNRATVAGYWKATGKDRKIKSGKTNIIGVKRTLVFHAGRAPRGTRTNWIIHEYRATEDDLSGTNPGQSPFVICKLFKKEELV
Sequence of GST-WRKY1(266-371) (Q9SI37 266-371): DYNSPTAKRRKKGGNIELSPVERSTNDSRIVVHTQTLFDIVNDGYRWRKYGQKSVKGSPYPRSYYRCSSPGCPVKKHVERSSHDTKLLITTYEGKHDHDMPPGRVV

Sequence | binding signal [1] | binding signal [2] | binding signal [3] | binding signal [4] | binding signal [5] | binding signal [6] | binding signal [7] | binding signal [8] | binding signal [9] | binding signal [10] | binding signal [11] | binding signal [12] | binding signal [13]
ACGCAAAG | 0.455 E-score | 0.102 E-score | 0.273 E-score | 0.228 E-score | 0.256 E-score | 0.452 E-score | 0.295 E-score | 0.331 E-score | 0.19 E-score | 0.407 E-score | 0.374 E-score | 0.346 E-score | 0.16 E-score
CTTACTTA | 0.205 E-score | 0.454 E-score | 0.164 E-score | 0.137 E-score | 0.154 E-score | 0.276 E-score | 0.111 E-score | 0.221 E-score | 0.208 E-score | 0.317 E-score | 0.209 E-score | 0.106 E-score | 0.235 E-score
ACGTAACG | 0.423 E-score | 0.0652 E-score | 0.436 E-score | 0.389 E-score | 0.348 E-score | 0.438 E-score | 0.411 E-score | 0.272 E-score | 0.118 E-score | 0.415 E-score | 0.359 E-score | 0.409 E-score | 0.078 E-score
GACGTAAC | 0.354 E-score | 0.088 E-score | 0.355 E-score | 0.369 E-score | 0.268 E-score | 0.4 E-score | 0.409 E-score | 0.24 E-score | 0.204 E-score | 0.392 E-score | 0.367 E-score | 0.296 E-score | 0.152 E-score
AGACGTGA | 0.217 E-score | 0.0777 E-score | 0.425 E-score | 0.368 E-score | 0.356 E-score | 0.272 E-score | 0.223 E-score | 0.157 E-score | 0.116 E-score | 0.25 E-score | 0.358 E-score | 0.348 E-score | 0.116 E-score
CGTCAAAC | 0.109 E-score | 0.0906 E-score | 0.0928 E-score | 0.163 E-score | 0.147 E-score | 0.134 E-score | 0.0647 E-score | 0.159 E-score |  | 0.198 E-score | 0.145 E-score | 0.129 E-score | 0.44 E-score
AACGTAAA | 0.254 E-score | 0.0913 E-score | 0.175 E-score | 0.241 E-score | 0.298 E-score | 0.342 E-score | 0.24 E-score | 0.36 E-score |  | 0.436 E-score | 0.252 E-score | 0.248 E-score | 0.165 E-score
GTACGTCA | 0.441 E-score | 0.0743 E-score | 0.413 E-score | 0.295 E-score | 0.366 E-score | 0.45 E-score | 0.363 E-score | 0.244 E-score | 0.149 E-score | 0.422 E-score | 0.38 E-score | 0.373 E-score | 0.228 E-score
ACGTAAGT | 0.357 E-score | 0.212 E-score | 0.418 E-score | 0.402 E-score | 0.407 E-score | 0.39 E-score | 0.344 E-score | 0.233 E-score | 0.125 E-score | 0.35 E-score | 0.414 E-score | 0.42 E-score | 0.112 E-score
CAAGGAAA | 0.231 E-score | 0.31 E-score | 0.165 E-score | 0.147 E-score | 0.167 E-score | 0.241 E-score | 0.0952 E-score | 0.189 E-score | 0.46 E-score | 0.242 E-score | 0.202 E-score | 0.181 E-score | 0.0889 E-score
ACGTAAAA | 0.366 E-score | 0.161 E-score | 0.336 E-score | 0.331 E-score | 0.35 E-score | 0.406 E-score | 0.326 E-score | 0.312 E-score | 0.0957 E-score | 0.436 E-score | 0.368 E-score | 0.344 E-score | 0.0914 E-score

— article PMC4081100, “A DNA-binding-site landscape and regulatory network analysis for NAC transcription factors in Arabidopsis thaliana”
